Holding throughout (experiment): NCI-60 one-dose screen, 48 h (100 = growth as untreated, 0 = no growth, -100 = all killed)
For one assay, the system named is K-562 leukemia. The following applies: 10 µM unless noted.
The test system of a further assay is MALME-3M melanoma. The following applies: 10 µM unless noted.
A further assay relates to MDA-MB-231 breast. The following applies: 10 µM unless noted.
Another assay concerns RXF 393 renal. The settings on record: 10 µM unless noted.
The next assay relates to SF-268 CNS. The following applies: 10 µM unless noted.
The subject of a further assay is SF-295 CNS. The settings on record: 10 µM unless noted.
The next assay concerns SF-539 CNS. The following applies: 10 µM unless noted.
The next assay has as its system UACC-257 melanoma. The settings on record: 10 µM unless noted.
The subject of the next assay is M14 melanoma. The following applies: 10 µM unless noted.
In the next assay the test system is HCT-15 colon. The settings on record: 10 µM unless noted.
For another assay, the system named is HT29 colon. The following applies: 10 µM unless noted.
Another assay concerns SNB-75 CNS. The following applies: 10 µM unless noted.
In another assay the test system is SNB-19 CNS. The following applies: 10 µM unless noted.
Another assay has as its system U251 CNS. The settings on record: 10 µM unless noted.
For another assay, the system named is PC-3 prostate. The settings on record: 10 µM unless noted.
The next assay has as its system SK-MEL-5 melanoma. The following applies: 10 µM unless noted.
For the next assay, the system named is UACC-62 melanoma. The settings on record: 10 µM unless noted.
A further assay relates to LOX IMVI melanoma. The following applies: 10 µM unless noted.
A further assay has as its system SK-MEL-28 melanoma. The settings on record: 10 µM.
For a further assay, the system named is SK-MEL-2 melanoma. The following applies: 10 µM unless noted.

Compounds without any hit were thinned out: in the full panel of roughly 83,000, 20% have a hit.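 Testing used 96-well plates and a 48-hour single-concentration exposure. Example: -40 means 40% of the starting cells died.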 A number with no mark means an inactive call. The source made the active and inactive calls. Rule for the calls: active = growth percent below 10; inactive = the rest.

As for `COc1cc2nc(NC3CCC3)nc(NC3CCN(C(C)C)CC3)c2cc1OC`, the growth is 0.162% (active) with K-562 leukemia; -4.44% (active) in the assay on MALME-3M melanoma; -2.38% (active) with MDA-MB-231 breast; -16.9% (active) in the assay with RXF 393 renal; 77.9% in the assay on SF-268 CNS; 96.6% in the assay on SF-295 CNS. The growth was 5.1% (active) in the assay on SF-539 CNS; -59.9% (active) in the assay on UACC-257 melanoma; -65.8% (active) in the assay on M14 melanoma; 67.7% with HCT-15 colon; 14.5% with HT29 colon; 46.8% with SNB-75 CNS. For the same compound, the growth is 91% in the assay on SNB-19 CNS; 21.5% in the assay with U251 CNS; 58.9% with PC-3 prostate; 14.5% in the assay on SK-MEL-5 melanoma; 83.5% in the assay with UACC-62 melanoma; 42.9% in the assay with LOX IMVI melanoma. Besides, in the assay with SK-MEL-28 melanoma, the growth is 38.1%.

For the compound `COc1cc(/C=C2\CN(C)C/C(=C\c3cc(CN4CCCC4)c(O)c(OC)c3)C2=O)cc(CN2CCCC2)c1O`, the growth was 19.4% in the assay with K-562 leukemia; 86% in the assay with MALME-3M melanoma; 58.9% in the assay on MDA-MB-231 breast; 68.9% in the assay with RXF 393 renal; 61.3% in the assay on SF-268 CNS; 100% in the assay with SF-295 CNS. Further, the growth with SF-539 CNS was 68.2%; with UACC-257 melanoma it was 93.7%; in the assay with M14 melanoma, 99.1%; in the assay with HCT-15 colon, 88%; with HT29 colon it was 25.6%; in the assay on SNB-75 CNS, 75.3%. The growth in the assay on SNB-19 CNS was 74.7%; with U251 CNS, 25.8%; in the assay on PC-3 prostate it was 76.8%; in the assay with SK-MEL-5 melanoma it was 89.3%; with UACC-62 melanoma, 81.7%; with LOX IMVI melanoma, 26.3%. Further, the growth with SK-MEL-28 melanoma is 90.7%; in the assay on SK-MEL-2 melanoma, 92.1%.

As to `C#CCn1cc(C=C2C(=O)NC(=O)NC2=O)c2cc(Cl)ccc21`, the growth was 82.6% with K-562 leukemia; 98.4% with MALME-3M melanoma; 86.2% in the assay with MDA-MB-231 breast; 72.3% in the assay on RXF 393 renal; 81.1% in the assay with SF-268 CNS; 92.6% with SF-295 CNS. The growth was 82.5% with SF-539 CNS; 94.6% in the assay with UACC-257 melanoma; 85.1% in the assay on M14 melanoma; 82.8% in the assay on HCT-15 colon; 116% with HT29 colon; 92.9% in the assay on SNB-75 CNS. The growth is 78.8% in the assay with SNB-19 CNS; 82.1% in the assay on U251 CNS; 92% in the assay on PC-3 prostate; 81.9% in the assay with SK-MEL-5 melanoma; 65.3% with UACC-62 melanoma; 73.2% in the assay on LOX IMVI melanoma. Further, the growth in the assay with SK-MEL-28 melanoma was 106%; in the assay with SK-MEL-2 melanoma, 98.1%.

Take `NCCOc1ccccc1/C=C1\c2ccccc2-c2ccc([N+](=O)[O-])cc21`: the growth in the assay with K-562 leukemia is -44.9% (active); in the assay on MALME-3M melanoma it was 26%; in the assay with MDA-MB-231 breast it was 17.9%; in the assay on RXF 393 renal, 1.55% (active); in the assay with SF-268 CNS it was 18.1%; in the assay on SF-295 CNS, 6.73% (active). In addition, the growth was 8.01% (active) in the assay with SF-539 CNS; 63.9% in the assay with UACC-257 melanoma; 0.981% (active) with M14 melanoma; -52.7% (active) with HCT-15 colon; -59.7% (active) in the assay on HT29 colon; -5.59% (active) in the assay on SNB-75 CNS. Moreover, the growth was 10.6% in the assay on SNB-19 CNS; -74.1% (active) in the assay on U251 CNS; 36.8% in the assay on PC-3 prostate; 30.1% in the assay on SK-MEL-5 melanoma; 20.7% in the assay on UACC-62 melanoma; -93.8% (active) with LOX IMVI melanoma. Also, the growth in the assay on SK-MEL-28 melanoma is 48%.

In the case of `CCCCN1CCN(c2ccc3nc(-c4ccc5nc(-c6ccc(OC)c(OC)c6)[nH]c5c4)[nH]c3c2)CC1`, the growth was -15.5% (active) in the assay with K-562 leukemia; -62.3% (active) in the assay on MALME-3M melanoma; -38.1% (active) in the assay on MDA-MB-231 breast; -98.5% (active) in the assay on RXF 393 renal; 20.7% with SF-268 CNS; 10.6% in the assay on SF-295 CNS. Further, the growth was -81.9% (active) in the assay on SF-539 CNS; -3.47% (active) with UACC-257 melanoma; -52.5% (active) with M14 melanoma; 46.1% in the assay on HCT-15 colon; 5.94% (active) in the assay with HT29 colon; 6.59% (active) with SNB-75 CNS. Also, the growth with SNB-19 CNS is 0.577% (active); in the assay on U251 CNS, -45.3% (active); in the assay on PC-3 prostate, 14.3%; with SK-MEL-5 melanoma, -34.4% (active); with UACC-62 melanoma, -58.5% (active); with LOX IMVI melanoma, -81.4% (active). The growth in the assay with SK-MEL-28 melanoma is -71.2% (active).

Consider `COc1ccc(Cn2cc(Cn3c(=O)c(-c4nc5ccccc5[nH]4)cc4ccccc43)nn2)c(OC)c1OC`, for which the growth is 9.91% (active) with K-562 leukemia; 24.6% in the assay with MALME-3M melanoma; 1.9% (active) with MDA-MB-231 breast; -28.4% (active) with RXF 393 renal; 2.39% (active) with SF-268 CNS; 1.99% (active) in the assay on SF-295 CNS. The growth in the assay with SF-539 CNS is -28.6% (active); in the assay with UACC-257 melanoma, 46.9%; with M14 melanoma, -50.3% (active); in the assay with HCT-15 colon, 11.1%; in the assay with HT29 colon, 4.85% (active); with SNB-75 CNS, -74% (active). Also, the growth with SNB-19 CNS is 22.8%; in the assay with U251 CNS, 12.7%; in the assay with PC-3 prostate, 17%; in the assay with SK-MEL-5 melanoma it was 5.92% (active); in the assay on UACC-62 melanoma, 23.2%; in the assay with LOX IMVI melanoma it was 18.9%. Moreover, the growth with SK-MEL-28 melanoma is 50.1%.

For the compound `COc1cc2nc(NC3CCCC3)nc(NC3CCN(C(C)C)CC3)c2cc1OC`, the growth is -4.9% (active) with K-562 leukemia; 76.4% in the assay with MALME-3M melanoma; 24.8% with MDA-MB-231 breast; 18% in the assay with RXF 393 renal; 88.7% in the assay on SF-268 CNS; 96.5% in the assay on SF-295 CNS. Also, the growth is 59.6% with SF-539 CNS; 79.9% in the assay on UACC-257 melanoma; -80.4% (active) with M14 melanoma; 79.2% in the assay with HCT-15 colon; 17.3% with HT29 colon; 61.2% in the assay with SNB-75 CNS. In addition, the growth with SNB-19 CNS was 88%; in the assay with U251 CNS, 45%; in the assay on PC-3 prostate it was 71.1%; in the assay with SK-MEL-5 melanoma it was 67.6%; with UACC-62 melanoma it was 94.6%; in the assay with LOX IMVI melanoma, 84.4%. Further, in the assay on SK-MEL-28 melanoma, the growth is 87.1%.

With `O=C1/C(=C/c2ccc(O)cc2)COc2ccc(O)cc21`, the growth in the assay with K-562 leukemia is 55.9%; with MALME-3M melanoma, 100%; in the assay on MDA-MB-231 breast it was 107%; with RXF 393 renal it was 125%; with SF-268 CNS, 101%; in the assay with SF-295 CNS, 107%. Moreover, the growth was 98.1% in the assay on SF-539 CNS; 104% with UACC-257 melanoma; 102% in the assay on M14 melanoma; 75.9% with HCT-15 colon; 98.3% with HT29 colon; 96.4% in the assay with SNB-75 CNS. Further, the growth was 99.9% in the assay with SNB-19 CNS; 80% with U251 CNS; 94.3% in the assay with PC-3 prostate; 102% in the assay on SK-MEL-5 melanoma; 92.8% in the assay on UACC-62 melanoma; 70.1% with LOX IMVI melanoma. Besides, the growth with SK-MEL-28 melanoma was 105%.

Source of the values: PubChem BioAssay (NCI).
